# Test results from PubChem BioAssay (EPA / NIEHS).
# Records with an inconclusive call do not appear. Activity calls are given as the source filed them. The calls were made as follows, unless noted: active = hit-call score of the fitted dose curve at least 0.9, where 1 is the maximum; inconclusive = response in the unintended direction; inactive = score below 0.9.
# Columns and labels:
# [1] = TAMU_PeakParms_SingleDonor1434_Asystole: Texas A&M University (TAMU) 1.5-hr Human Induced Pluripotent Stem Cell (iPSC)-derived Cardiomyocytes Calcium (Ca+2) Flux Assay for Cardiotoxicity: Asystole (quiescence of beating) (AID 2284328)
# How it was run: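 Human iPSC-derived cardiomyocytes (donor 1434) were exposed to 0.2, 1, 10 and 100 uM compound in 0.5% DMSO for 90 min at 37C. Ca2+-dye fluorescence gave average peak frequency; POD is EC95, a 95% beat-rate drop versus DMSO.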
# [2] = IUF_NPC2-5_viability_120hr: Viability Assessment at 120 hours in the Leibniz Research Institute for Environmental Medicine (IUF) Neural Progenitor Cell Migration and Differentiation Assay (NPC2-5) (AID 2284312; active = hit-call score of the fitted dose curve at least 0.9, where 1 is the maximum; inactive = score below 0.9)
# How it was run: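 Human fetal (GW 16-19) neural progenitor spheres of 0.3 mm were plated on poly-D-lysine/laminin in N2 differentiation medium and exposed from day 0 for 120 h, with half-medium refresh at day 3. Viability was read as alamar blue resazurin-to-resorufin fluorescence against DMSO.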
# [3] = CCTE_Mundy_HCI_iCellGluta_NOG_NeuriteLength: CCTE's Neurite Outgrowth Assay in iCellGluta cells for Neurite Length, Mundy Lab (AID 2284318)
# How it was run: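 Automated high-content imaging of betaIII-tubulin (Alexa Fluor-488) and Hoechst-stained cells gave neurite length, normalized to the DMSO baseline.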
# [4] = IUF_NPC1_cytotoxicity_72hr: Cytotoxicity Assessment at 72 hours in the Leibniz Research Institute for Environmental Medicine (IUF) Neural Progenitor Cell Proliferation Assay (NPC1) (AID 2284332);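 also: rising LDH signal means more cytotoxicity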
# How it was run: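 Spheres of primary human neural progenitors are plated one per well on day 0 in growth-factor medium and dosed at once. After three days at 37C, supernatant LDH is measured fluorimetrically via resazurin reduction.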
# [5] = CCTE_Deisenroth_5AR_NBTE_donor: CCTE's 5alpha-reductase NanoBRET Target Engagement Assay […], Deisenroth Lab (AID 2284319; active = hit-call score of the fitted dose curve at least 0.9, where 1 is the maximum; inactive = score below 0.9); settings: actives raise or lower the signal
# How it was run: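 HEK293T cells were reverse transfected with an SRD5A2-NanoLuc vector for 20 h, exposed to test chemical (8 points, 10 nM - 29.9 uM) for 3 h, then testosterone tracer for 2 h more. Donor luminescence (460 nm) was read; bidirectional fit versus DMSO.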
# [6] = CCTE_Deisenroth_5AR_NBTE_acceptor: CCTE's 5alpha-reductase NanoBRET Target Engagement Assay - Autofluorescence Screen, Deisenroth Lab (AID 2284321; active = hit-call score of the fitted dose curve at least 0.9, where 1 is the maximum; inactive = score below 0.9;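 also: compound fluorescence in the acceptor channel under 460 nm excitation flags autofluorescence artifacts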); settings: actives raise or lower the signal
# How it was run: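 Autofluorescence check: ToxCast chemicals, nominal 100 uM, excitation 460 nm, n=3 runs. Acceptor fluorescence endpoint, bidirectional fit relative to DMSO. Parent assay in HEK293T, 5 h post-dose.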
# SRD5A2 (gene 6716) = assay: CCTE_Deisenroth_5AR_NBTE_ratio: CCTE's 5alpha-reductase NanoBRET Target Engagement Assay - Ratio, Deisenroth Lab (AID 2284322; active = hit-call score of the fitted dose curve at least 0.9, where 1 is the maximum; inactive = score below 0.9); settings: actives raise or lower the signal
# How it was run: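 HEK293T transiently expressing SRD5A2-NanoLuc; cells exposed to chemical (8-point, 10 nM - 29.9 uM) for 5 h total, testosterone tracer added for final 2 h. NanoBRET acceptor/donor ratio (650/460 nm), bidirectional fit vs DMSO.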
# [7] = VALA_TUBIPS_Agonist_TubuleLength: VALA Sciences human iPS-derived Endothelial Tubule Formation (TUBIPS) Agonism Assay (AID 2284311)
# How it was run: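 Human iPS-derived endothelial cells were exposed to compound for 72 h. Tubule formation was imaged by high-content fluorescence and scored as gain of signal relative to DMSO vehicle (agonist mode).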
# [8] = VALA_TUBIPS_Antagonist_TubuleLength: VALA Sciences human iPS-derived Endothelial Tubule Formation (TUBIPS) Antagonist Assay (AID 2284313)
# How it was run: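 Cells grown 3 days with 10 ng/ml VEGF, then exposed to compounds in VEGF medium for another 3 days. After fixation, nuclear stain and CD31 immunofluorescence imaging gave mean total tubule length against 0.1% DMSO; suramin (100 uM) inhibition control.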
# [9] = VALA_MIGHUV2_Bcatenin: VALA Sciences human Umbilical Vein Endothelial Cell Migration (MIGHUV) Assay, Nuclear Translocation of beta-Catenin after Recovery (AID 2284315)
# How it was run: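 HUVEC (4000 cells/well) scratch-wounded, dosed within 30 min over 6 concentrations in triplicate, recovered 24 h. After fixation, Hoechst and anti-beta-catenin immunofluorescence imaged for nuclear CTNB. Gain of signal versus 0.1% DMSO.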
# [10] = VALA_MIGHUV2_WoundArea: VALA Sciences human Umbilical Vein Endothelial Cell Migration (MIGHUV) Assay, Area of Scratch Wound after Recovery (AID 2284316)
# How it was run: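 HUVEC seeded at 9000 cells/well, scratched after 24 h; test chemical added within 30 min, 6-point concentration response in triplicate (0.1% DMSO vehicle). After 24 h wound recovery, cells fixed and Hoechst-stained nuclei in wound area imaged; Cytochalasin D reference control.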
# [11] = VALA_TUBHUV_Antagonist_TubuleLength: VALA Sciences human Umbilical Vein Endothelial Tubule Formation (TUBHUV) Antagonism Assay (AID 2284325)
# How it was run: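 HUVEC–HDF co-culture (1:3) pre-grown 3 days with 10 ng/ml VEGF, then 3 days with compound plus VEGF. Fixed, nuclear and CD31 stained; total tubule length by imaging versus 0.1% DMSO; suramin 100 uM positive control.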
# [12] = VALA_MIGHUV1_ScratchOnly_CellCount: Viability Assessment in the VALA Sciences human Umbilical Vein Endothelial Cell Migration (MIGHUV) Assay, Scratch Wound Inhibited Recovery (AID 2284327)
# How it was run: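 HUVEC scratched after 24 h culture, chemical added within 30 min at 6 concentrations in triplicate (0.1% DMSO vehicle). After 24 h recovery, fixed cells were counted by Hoechst nuclear imaging in the wound area.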
# [13] = VALA_MIGHUV1_ScratchOnly_WoundArea: VALA Sciences human Umbilical Vein Endothelial Cell Migration (MIGHUV) Assay, Area of Scratch Wound Inhibited Recovery (AID 2284336)
# How it was run: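 HUVEC monolayers (9000 cells/well) were scratched after 24 h, dosed within 30 min (six concentrations, triplicate, 0.1% DMSO), allowed 24 h recovery, then fixed. Hoechst-stained nuclei in the wound imaged; cytochalasin D as reference.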
# [14] = VALA_TUBHUV_Antagonist_CellCount: Viability Assessment in the VALA Sciences human Umbilical Vein Endothelial Tubule Formation (TUBHUV) Antagonism Assay (AID 2284310)
# How it was run: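 HUVEC co-cultured with HDF (1:3) 3 days in 10 ng/ml VEGF, then 3 days with compounds in VEGF medium. Fixed, nuclear stain and CD31 immunofluorescence, imaged; cell counts fitted versus 0.1% DMSO, loss of signal read as lower viability.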
# [15] = VALA_MIGHUV2_CellCount: Viability Assessment in the VALA Sciences human Umbilical Vein Endothelial Cell Migration (MIGHUV) Assay, Area of Scratch Wound after Recovery (AID 2284314)
# How it was run: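 Scratch-wounded HUVEC monolayers received test chemical within 30 min, 6-point concentration response in triplicate, 0.1 % DMSO vehicle. After 24 h wound recovery, fixed cells were Hoechst-stained and nuclei imaged; loss of signal versus DMSO indicates reduced viability.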
# IYD (gene 389434) = assay: CCTE_GLTED_hIYD: CCTE's human Iodotyrosine Deiodinase (xIYD) Inhibition Assay, Great Lakes Toxicology and Ecology Division (GLTED) Lab (AID 2284317);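 also: cell-free human IYD enzyme made in baculovirus insect cells; iodide freed from monoiodotyrosine measured by cerium arsenite color change at 420 nm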
# How it was run: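 Absorbance change at 420 nm from the iodide-catalysed cerium-arsenic reaction reports free iodide released by human IYD from monoiodotyrosine. Enzyme, substrate and chemical are incubated 3 h; loss of signal is fitted relative to DMSO baseline.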
# [16] = system: Brachyury (BRA) Protein Expression, Deisenroth Lab, TBXT (gene 6862); assay: CCTE_Deisenroth_DEVTOX-GLR_legacy_Bra: (Legacy) CCTE's DevTox GLR-Endo Assay Evaluation of Brachyury (BRA) Protein Expression, Deisenroth Lab (AID 2284329; active = hit-call score of the fitted dose curve at least 0.9, where 1 is the maximum; inactive = score below 0.9)
# How it was run: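 RUES2-GLR human pluripotent cells differentiated 48 h with two 24-h-interval chemical exposures (1 nM - 200 uM, 10 points); fixed, nuclear-stained, imaged. Bra+ cell percentage (intensity 5x BMAD above pluripotent control median) fitted relative to 0.2% DMSO.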
# [17] = CCTE_Deisenroth_DEVTOX-GLR_legacy_CellCount: (Legacy) Viability Assessment in CCTE's DevTox GLR-Endo Assay, Deisenroth Lab (AID 2284331; active = hit-call score of the fitted dose curve at least 0.9, where 1 is the maximum; inactive = score below 0.9); settings: actives raise or lower the signal
# How it was run: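 RUES2-GLR human pluripotent cells were seeded 24 h, then differentiated 48 h with two compound doses at 24 h intervals (10-point, 1 nM - 200 uM). Fixed nuclei were imaged and counted; bidirectional fitting versus 0.2% DMSO.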
# [18] = VALA_TUBIPS_Antagonist_CellCount: Viability Assessment in the VALA Sciences human iPS-derived Endothelial Tubule Formation (TUBIPS) Antagonism Assay (AID 2284335)
# Description: VALA_TUBIPS_Agonist is a cell-based, multiplexed assay that uses human iPS-derived endothelial cells (iPSC). Measurements were taken 72 hours after chemical dosing in a 96-well plate.VALA_TUBIPS_Antagonist_CellCount is the one of two assay components measured from the VALA_TUBIPS_Antagonist assay. It is designed to make measurements of viability, a form of viability reporter, as detected with fluorescence intensity signals by HCS Fluorescent Imaging technology. Data from the assay component VALA_TUBIPS_Antagonist_CellCount was analyzed at the endpoint, VALA_TUBIPS_Antagonist_CellCount, in the positive analysis fitting direction relative to DMSO as the negative control and baseline of activity. Using a type of viability reporter, loss-of-signal activity can be used to understand viability. To generalize the intended target to other relatable targets, this assay endpoint is annotated to the cell cycle intended target family, where the subfamily is cell count.
# This HUVEC-HDF assay was designed to detect chemical suppression of tubulogenesis, i.e. antagonism. To measure tubulogenesis antagonism, HUVEC cells were co-cultured with HDF cells at a 1:3 ratio for 3-days in 10 ng/ml VEGF (i.e., favorable conditions with growth factors), then changed to assay medium containing 10 ng/ml VEGF and ToxCast compounds for an additional 3-day period. […]
smiles,measurement,setting,value
CC(=O)[C@H]1CC[C@H]2[C@@H]3CCC4=CC(=O)CC[C@]4(C)[C@H]3CC[C@]12C,outcome,[1],inactive
c1ccc2[nH]c(-c3cscn3)nc2c1,outcome,[1],inactive
Cc1nn(C)c(Oc2ccccc2)c1C=NOCc1ccc(C(=O)OC(C)(C)C)cc1,outcome,[2],inactive
same,AC50,[3],0.353 µM (active)
same,outcome,[4],inactive
COCCO,outcome,[1],inactive
O=C(Nc1ccc([N+](=O)[O-])cc1Cl)c1cc(Cl)ccc1O,outcome,[5],inactive
same,outcome,[6],inactive
same,outcome,SRD5A2 (gene 6716),inactive
S=C(S)NCCNC(=S)S.[Mn+2].[S-]C([S-])=NCCN=C([S-])[S-].[Zn+2],outcome,[7],inactive
same,outcome,[2],inactive
same,outcome,[8],inactive
same,outcome,[9],inactive
same,outcome,[10],inactive
same,outcome,[3],inactive
same,outcome,[11],inactive
same,outcome,[12],inactive
same,outcome,[4],inactive
same,outcome,[13],inactive
CSC(=O)c1cccc2nnsc12,outcome,[2],inactive
same,outcome,[4],inactive
CCCN(CCC)C(=O)SCC,outcome,[2],inactive
same,outcome,[3],inactive
same,outcome,[4],inactive
CC(C)(c1ccc(O)cc1)c1ccc(O)cc1,outcome,[14],inactive
same,outcome,[7],inactive
same,outcome,[2],inactive
same,outcome,[8],inactive
same,outcome,[15],inactive
same,outcome,[9],inactive
same,outcome,[10],inactive
same,outcome,IYD (gene 389434),inactive
same,AC50,[11],75.1 µM (active)
same,outcome,[1],inactive
same,AC50,[16],49.5 µM (active)
same,AC50,[17],35.6 µM (active)
same,outcome,[4],inactive
same,outcome,[18],inactive
same,outcome,[13],inactive
N[C@@H](Cc1cc(I)c(Oc2ccc(O)c(I)c2)c(I)c1)C(=O)O,outcome,[14],inactive
same,outcome,[7],inactive
same,outcome,[8],inactive
same,outcome,[9],inactive
same,outcome,[11],inactive
same,outcome,[13],inactive
O=C(O)c1ccccc1,outcome,[2],inactive
same,outcome,[5],inactive
same,outcome,[6],inactive
same,outcome,SRD5A2 (gene 6716),inactive
same,outcome,[1],inactive
same,outcome,[4],inactive
S=C([S-])NCCNC(=S)[S-].[Mn+2],outcome,[2],inactive
same,outcome,[4],inactive
CCOC(=O)C(C)Oc1ccc(Oc2nc3ccc(Cl)cc3o2)cc1 (configuration not stated),outcome,IYD (gene 389434),inactive
CCN(CC)C(=O)c1cccc(C)c1,outcome,[2],inactive
same,AC50,[3],50.5 µM (active)
same,outcome,[4],inactive
CC1(C)C(C=C(Cl)Cl)C1C(=O)OCc1cccc(Oc2ccccc2)c1 (configuration not stated),outcome,[5],inactive
same,outcome,[6],inactive
same,outcome,SRD5A2 (gene 6716),inactive
same,outcome,[1],inactive
C#CCOC(=O)[C@@H](C)Oc1ccc(Oc2ncc(Cl)cc2F)cc1,outcome,[2],inactive
same,AC50,[3],22 µM (active)
same,outcome,[4],inactive
CCCCC(CC)COC(=O)c1ccccc1C(=O)O (configuration not stated),outcome,[16],inactive
same,AC50,[17],112 µM (active)
OB(O)O,outcome,[16],inactive
same,outcome,[17],inactive
CC(C)CCCCCCc1ccc(O)cc1,outcome,[7],inactive
same,outcome,[8],inactive
same,outcome,[15],inactive
same,AC50,IYD (gene 389434),48.4 µM (active)
same,outcome,[5],inactive
same,outcome,[6],inactive
same,outcome,SRD5A2 (gene 6716),inactive
same,outcome,[11],inactive
same,outcome,[13],inactive
